# RE007 growth inh = less growth of the S. pombe RE007 Vpr strain; S. pombe RE007 Vpr strain, BacTiter-Glo ATP luminescence, 24 h; Potency, µM (top dose mostly 92.2 µM), inactives show at the top dose activity change, negative = less growth, hits mostly inhibitors; actives 0.21% (n = 360,000); active means well fitted falling curve with a large enough effect; inconclusive means small, poorly fitted or top-dose-only effect; inactive means no such curve, though single readings can be large or run the other way; further: potency means the concentration at half of the fitted maximal effect; on the % scale 0 is the no-effect control and ±100 the full control effect; nearly all actives have a fitted effect of over 50% in size
#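 Fission yeast strain RE007, carrying one chromosomally integrated HIV-1 vpr copy, was seeded at OD 0.01 in PMG+AL medium with 23 nL pinned compound. After 24 h at 30 °C and 99% humidity, viability was read by BacTiter-Glo luminescence.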
# Tb PYK inh = blocks Trypanosoma brucei pyruvate kinase | Q57TT1 | TbPYK enzyme, Kinase-Glo Plus ATP luminescence, 45 min | Potency, µM (top dose mostly 76.8 µM), for the others: at the top dose activity, negative = inhibition, most hits filed as inhibitors | actives 0.12% (n = 410,000) | AID 624173; further: potency means the concentration at half of the fitted maximal effect; on the % scale 0 is the no-effect control and ±100 the full control effect; nearly all actives have a fitted effect of over 50% in size
#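 Assay buffer: 50 mM TEA pH 7.2, 100 mM KCl, 10 mM MgCl2, 0.05% BSA, 0.01% Tween-20. Pyruvate kinase from T. brucei plus substrate met compound, then ADP (130 uM final). Luminescence was read post 45 min RT.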
# Cycloheximide cs = affects cycloheximide protein synthesis inhibition readout, counter-screen | cell reporter, cycloheximide protein synthesis inhibition counterscreen | max response, % | actives 12% (n = 300,000) | AID 2314; in the data active means max response mostly above about 13%, no sharp cut-off; inactive means mostly below about 14%; further: read at 38.3 µM for the half of the compounds with a filed dose; 0% is about no effect
# Giardia FBPA inh-1 = Giardia lamblia aldolase inhibition. A8B2U2. purified Giardia FBPA. Potency, µM (highest dose often 59.6 µM), for inactives: top-dose activity, negative = inhibition, actives largely listed as inhibitors. actives 0.71% (n = 290,000). AID 2451; further: potency means the concentration at half of the fitted maximal effect; on the % scale 0 is the no-effect control and ±100 the full control effect; nearly all actives have a fitted effect of over 55% in size
#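 Giardia FBPA (40 nM reagent) was preincubated 10 min at RT with compound (up to 57.5 uM final), then substrate plus GAPDH/TPI/NAD/arsenate coupling system with diaphorase/resazurin was added; resorufin fluorescence (525/598 nm) was read after 20 min.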
# LmPK inhibitor = inhibitors of Leishmania mexicana pyruvate kinase; Q27686; purified LmPK, Kinase-Glo ATP luminescence, 1 h; Potency, µM (series often up to 57.5 µM), for inactives: top-dose activity change, negative = inhibition, hits mostly inhibitors; actives 0.37% (n = 290,000); AID 1721; further: potency means the concentration at half of the fitted maximal effect; on the % scale 0 is the no-effect control and ±100 the full control effect
# Target sequence (Q27686 whole entry, looked up): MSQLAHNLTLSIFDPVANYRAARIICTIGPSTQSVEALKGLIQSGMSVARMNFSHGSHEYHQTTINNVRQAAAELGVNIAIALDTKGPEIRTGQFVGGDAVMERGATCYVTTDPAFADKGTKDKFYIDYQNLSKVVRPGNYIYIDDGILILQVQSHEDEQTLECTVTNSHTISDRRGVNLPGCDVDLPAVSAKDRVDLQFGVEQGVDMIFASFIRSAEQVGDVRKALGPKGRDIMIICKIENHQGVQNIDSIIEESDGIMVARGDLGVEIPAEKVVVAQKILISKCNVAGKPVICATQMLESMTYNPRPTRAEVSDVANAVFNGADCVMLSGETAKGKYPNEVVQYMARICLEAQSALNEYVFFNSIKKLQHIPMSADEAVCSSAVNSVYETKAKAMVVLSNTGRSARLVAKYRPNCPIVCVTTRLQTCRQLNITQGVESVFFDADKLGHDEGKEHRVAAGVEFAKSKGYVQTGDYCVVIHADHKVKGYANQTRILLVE
#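 qHTS format; LmPK 0.1 nM; substrates PEP 0.5 mM and ADP 0.1 mM. One-hour room-temperature incubation, then coupled luciferase luminescence; 0.5 nM enzyme wells mark activation.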
# Shiga inhibitor = blocks Shiga toxin action in Vero cells; Vero cells, Shiga toxin protein synthesis inhibition reporter; inhibition, % at 38.7 µM; actives 9.2% (n = 290,000); in the data active means inhibition mostly above about 28%, no sharp cut-off; inactive means mostly below about 43%; further: 0% is about no effect
# Giardia growth = Giardia lamblia growth inhibition; shares compounds with Giardia FBPA inh-1; Giardia lamblia trophozoite growth inhibition; Potency, µM (series often up to 57.5 µM), inactives show at the top dose activity change, negative = inhibition, most hits filed as inhibitors; actives 5% (n = 1,500);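 further: potency means the concentration at half of the fitted maximal effect; trophozoites exposed to compound for 48 h at 37 °C; on the % scale 0 is the no-effect control and ±100 the full control effect; nearly all actives have a fitted effect of over 70% in size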
# Mammal cell tox = mammalian cytotoxicity of Giardia aldolase inhibitor hits. shares compounds with Giardia FBPA inh-1. mammalian cell viability counter-screen, qHTS. Potency, µM (doses to about 57.5 µM), inactives show at the highest dose viability change, negative = toxicity, hits mostly inhibitors. actives 4% (n = 1,500);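 further: Chinese hamster ovary cells used as mammalian cytotoxicity surrogate; viability measured as cellular ATP by luminescence; potency means the concentration at half of the fitted maximal effect; compound exposure lasted 48 h before reading; on the % scale 0 is the no-effect control and ±100 the full control effect; nearly all actives have a fitted effect of over 60% in size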
# Giardia FBPA inh-2 = confirmation of Giardia fructose-bisphosphate aldolase inhibitors; actives 5% (n = 1,500); purified Giardia aldolase enzyme activity, qHTS; Potency, µM (doses to about 57.5 µM), inactives show at the top dose activity change, negative = inhibition, most hits filed as inhibitors; shares compounds with Giardia FBPA inh-1; further: potency means the concentration at half of the fitted maximal effect; on the % scale 0 is the no-effect control and ±100 the full control effect; nearly all actives have a fitted effect of over 45% in size
# Rabbit FBPA inh = selectivity test for Giardia aldolase inhibitors: rabbit aldolase. shares compounds with Giardia FBPA inh-1. Rabbit muscle FBPA enzyme inhibition, selectivity counter-screen. Potency, µM (titrated, usually from 57.5 µM), without a hit: top-dose activity, negative = inhibition, actives largely listed as inhibitors. actives 4% (n = 1,500); further: potency means the concentration at half of the fitted maximal effect; on the % scale 0 is the no-effect control and ±100 the full control effect; nearly all actives have a fitted effect of over 60% in size
# Target sequence (P00883 whole entry, looked up): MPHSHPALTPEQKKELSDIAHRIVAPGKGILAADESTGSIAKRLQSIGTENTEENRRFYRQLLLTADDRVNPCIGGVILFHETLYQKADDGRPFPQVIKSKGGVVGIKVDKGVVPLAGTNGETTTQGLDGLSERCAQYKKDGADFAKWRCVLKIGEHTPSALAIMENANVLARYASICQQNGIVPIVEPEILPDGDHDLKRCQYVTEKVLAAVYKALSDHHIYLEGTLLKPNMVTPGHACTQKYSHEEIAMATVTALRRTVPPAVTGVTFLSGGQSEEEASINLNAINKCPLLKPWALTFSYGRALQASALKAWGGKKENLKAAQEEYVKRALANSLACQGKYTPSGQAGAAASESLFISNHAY
# GAPDH counter = counter-screen for Giardia aldolase inhibitors: GAPDH coupling enzyme; shares compounds with Giardia FBPA inh-1; GAPDH coupling enzyme counterscreen, biochemical, qHTS; Potency, µM (series often up to 57.5 µM), for inactives: top-dose activity change, negative = inhibition, hits mostly inhibitors; actives 6% (n = 1,500); AID 2795; further: potency means the concentration at half of the fitted maximal effect; on the % scale 0 is the no-effect control and ±100 the full control effect; nearly all actives have a fitted effect of over 55% in size
# * hit, by the source's call; u = inconclusive; x = no result shown; [ ] = dose if it differs, or a comment. The entries come from a sample that favours hits as a whole. Unless noted, the call rests on the fitted dose curve; in most records, active means well fitted curve in the direction sought with a large enough effect; inconclusive means small, poorly fitted or top-dose-only effect, or another doubt; inactive means no such curve, though single readings can be large; an effect the other way counts as inactive or inconclusive.
SMILES,RE007 growth inh,Tb PYK inh,Cycloheximide cs,Giardia FBPA inh-1,LmPK inhibitor,Shiga inhibitor,Giardia growth,Mammal cell tox,Giardia FBPA inh-2,Rabbit FBPA inh,GAPDH counter
COCCNC(=O)C1(C)CCCN(Cc2cc(C(F)(F)F)ccc2Cl)C1 (configuration not stated),-17%,0%,x,x,x,x,x,x,x,x,x
COc1ccc(-c2cc(C(=O)O)[nH]n2)cc1OC,14%,9%,-1,3%,0%,-4,x,x,x,x,x
CCSS(=O)(=O)c1cccc2cccnc12,5.6µM*,10µM*,1,16µM*,47%,11,-18%[10.4 µM],-4%,-10%,u,u
CC(C)(C)N1C(=O)c2ccccc2NC(=O)N1Cc1ccccc1,2%,-4%,1,0%,3%,-16,x,x,x,x,x
CC(C)c1ccc(CN(Cc2ccco2)c2cnc(S(C)(=O)=O)nc2C(=O)Nc2ccc(F)cc2)cc1,x,0%,x,x,x,x,x,x,x,x,x
Cc1nnc(SCc2cc(=O)[nH]c(=S)[nH]2)s1,17%,-22%,-5,7.9µM*,0%,9,-25%,0%,5%,7%,13%
Cc1cccc(NS(=O)(=O)c2ccc3[nH]c(=O)ccc3c2)c1C,x,-8%,x,x,x,x,x,x,x,x,x
CN1CC[C@@]2(C)c3cc(O)ccc3N(C)C2O1 (some centres not stated),x,-20%,-9,0.63µM*,x,6,u,-21%,2.5µM*,3.5µM*,4.5µM*
Nc1nc(=S)c2ncn(C3CCCC3)c2[nH]1,8%,-6%,-2,7.1µM*,-5%,-6,-4%[38.3 µM],6%,-5%,-5%,-8%
Cc1ccc(-c2csc(NC(=O)CN3C(=O)CCC3=O)n2)cc1,3%,0%,14,-5%,-1%,17,x,x,x,x,x
Cc1cc(C)c(NC(=S)NCCCSC2CCCCC2)c(C)c1,-7%,-21%,1,16µM*,2%,-8,u,14%,9%,16%,-1%
Nc1nc2ccccc2n1/N=C/c1cccnc1,1%,-2%,x,x,x,x,x,x,x,x,x
COc1cccc(NC(=O)c2ccncc2)c1,-11%,0%,3,-2%,-1%,38,x,x,x,x,x
CC1(C)CSC(=NCc2ccccc2)N1,-5%,-3%,-2,0%,1%,-19,x,x,x,x,x
N#Cc1ccccc1NC(=S)NC(=O)c1cccnc1,3%,8%,9,14µM*,1%,-8,28%,4%,6%,-2%,15%
CCC(NC(=O)c1cncc(Br)c1)c1ccccc1 (configuration not stated),-4%,-1%,x,x,x,x,x,x,x,x,x
COCCCNCC(O)COc1ccccc1F (configuration not stated),14%,19%,-3,u,0%,8,x,x,x,x,x
S=c1[nH]nc(-c2ccccn2)n1/N=C/c1ccco1,12%,-34%,-3,20µM*,13%,3,7%[10.4 µM],15%,4%,16%,5%
COc1cc(Br)c(CNc2cc(C)ccc2C)cc1OC,-15%,-6%,-2,20µM*,-7%,-4,-19%,-3%,-3%,7%,6%
CCOc1ccc(NC(=O)CCc2nc3cccnc3n2-c2ccccc2)cc1,x,4%,x,x,x,x,x,x,x,x,x
COc1ccc(NC(=S)N(CCCN2CCOCC2)C(C)c2cc3cccc(OC)c3o2)cc1 (configuration not stated),10%,-6%,13,11µM*,1%,-17,u,0%,-2%,2%,5%
COc1ccc(OCc2nn[nH]n2)cc1,3%,3%,1,25µM*,6%,19,u,-6%,12%,7%,22%
CC1=C(C#N)C(=O)N(C2CCS(=O)(=O)C2)C(=O)/C1=C\c1ccco1 (configuration not stated),x,x,-3,10µM*,u,-9,12%[38.3 µM],-6%,u,u,21µM*
Cc1cccc(NC(=O)c2ccc(NCCc3ccccc3)c([N+](=O)[O-])c2)c1,11%,4%,-2,8%,4%,-6,x,x,x,x,x
COC(=O)c1ccc(OCc2nn[nH]n2)cc1,20%,1%,-2,32µM*,0%,6,21%,19%,14%,12%,14%
SMILES,RE007 growth inh,Tb PYK inh,Cycloheximide cs,Giardia FBPA inh-1,LmPK inhibitor,Shiga inhibitor,Giardia growth,Mammal cell tox,Giardia FBPA inh-2,Rabbit FBPA inh,GAPDH counter
O=C(C1CCCCC1)N(Cc1cccnc1)c1nc2c(F)cccc2s1,x,-11%[15.4 µM],x,x,x,x,x,x,x,x,x
C=CCOc1ccccc1CN1CCCCCC1,-20%,12%,-2,18µM*,-1%,11,-10%,0%,-2%,8%,3%
CCOC(=O)c1cnc(-n2nc(C)cc2C)[nH]c1=O,-2%,1%,-2,4.5µM*,2%,-13,-7%[38.3 µM],-12%,-21%,-11%,-14%
C/C(CC(=O)Nc1ccc(Cl)c(Cl)c1)=N\NC(N)=S,0%,-6%,-3,10µM*,7%,19,2%,-5%,-3%,-2%,3%
COc1ccc(OC)c(NC(=O)Cn2cc(C(=O)c3cccs3)c3ccccc32)c1,x,-4%,x,x,x,x,x,x,x,x,x
COc1ccc(/C=N\N2CCN(Cc3ccccc3Cl)CC2)cc1,u,14%,-3,16µM*,-6%,-5,-12%[10.4 µM],-11%,-1%,6%,6%
CC(C)Oc1ccc(CNC(=S)Nc2ccccc2)cc1Cl,3%,6%,8,6%,1%,x,x,x,x,x,x
C/C(N)=C(/C#N)C(=O)COC(=O)c1ccc(C)c(S(=O)(=O)N2CCCCC2)c1,16%,1%,10,11%,9%,8,x,x,x,x,x
Cc1ccc(S(=O)(=O)N(CCc2ccccc2)CC(=O)Nc2cc(C)ccc2C)cc1,x,1%,x,x,x,x,x,x,x,x,x
